TAG inh: reduces triacylglycerol accumulation in H9c2 cells | Nile Red lipid (TAG) fluorescence; cells loaded with 200 µM oleic acid | inhibition, % at 12.5 µM | hit rate 0.66% among 230,000;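 active = pattern-corrected inhibition of lipid staining of at least 50% with the nuclear-stain viability signal not falling by more than 50%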;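 note: 0% = DMSO wells and 100% = triacsin C control wells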
CRFR2-BP ag: CRF-BP/CRF-R2 complex agonism; HEK293 CRF-R2/CRF-BP, calcium dye fluorescence (FLIPR); percent of saturating CRF peptide response; activation, % at 13.2 µM; hit rate 0.46% among 350,000;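 active = activation of at least 50%, plus an integration ratio under a set limit after plate pattern correction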;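 note: plate controls were neutral control wells without compound for no effect and CRF at EC100 for full effect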
SKN-1 inh: blocks SKN-1 activity in C. elegans; hit rate 0.49% among 360,000; C. elegans VP596 Pgst-4::GFP/RFP ratio, acrylamide-induced, 24 h; inhibition, % at 21.8 µM;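 active = interference check ratio from 0.5 to 1.5 plus GFP to RFP signal ratio inhibition reaching or exceeding a fixed threshold, cut at about 30% in these data, passing the limit was not always enough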
H9c2 protect: modulators protecting cardiomyocytes from myocardial damage; H9c2 cardiomyocytes, H2O2 injury protection, ATPLite, 2 h; protection from H2O2 cell death, % at 20 µM; hit rate 0.63% among 360,000; AID 588492;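 active = compounds giving at least 50% protection of heart cells from peroxide-induced death in the single-dose screen, raw or plate-pattern-corrected value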;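 note: 0% = DMSO wells with peroxide and 100% = DMSO wells without peroxide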
hiPSC survival: hiPSC single-cell survival enhancement. ATPlite luminescence; 100% = ROCK inhibitor wells, 0% = DMSO. survival enhancement, % at 20 µM. hit rate 0.044% among 360,000; in the data active = survival enhancement above about 18%;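 note: cells exposed to compounds for 16 hours before the ATP read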
CRFBP-R2 block: CRF-BP/CRF-R2 complex antagonism; AID 588475; hit rate 0.59% among 350,000; inhibition, % at 11.8 µM; HEK293 CRF-R2/CRF-BP, CRF-induced calcium fluorescence;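 active = inhibition of the ligand-induced calcium signal above about 50% at the single tested concentration, limit read from the data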
Starred values were filed as active, the others as inactive; / = not tested or not shown. This is a sample that favours compounds with a hit; in the whole collection about 2.5% have one here.

SMILES | TAG inh | CRFR2-BP ag | SKN-1 inh | H9c2 protect | hiPSC survival | CRFBP-R2 block
CC(=O)Nc1nc(C)c(-c2csc(Nc3cccc(C(C)=O)c3)n2)s1 | / | 3 | 13 | 66* | 0 | -1
Cc1ccc(NC(=O)C2(C)CCN2Cc2cccc3c2OCO3)cc1O (stereo unspecified) | -2 | / | 7 | -3 | -1 | /
Cc1c(C(=O)Nc2cccc(C(F)(F)F)c2)oc2ccc(S(=O)(=O)N3CCOCC3)cc12 | / | 5 | 36* | -3 | 4 | -20
CCOc1ccc(CCN2C(=O)C(=O)N([C@@H](Cc3ccccc3)CN3CCC[C@H]3CN3C(=O)C(=O)NC[C@@H]3Cc3ccccc3)C[C@@H]2CC(C)C)cc1 | / | / | 10 | / | 0 | /
Fc1ccc(-c2nnc(CSc3nnc(-c4cccs4)o3)o2)cc1 | / | 8 | 9 | -1 | 0 | -13
CCC(C)NC(=O)Cn1cnc2sc(C)c(S(=O)(=O)N3CCCCC3)c2c1=O (stereo unspecified) | / | -1 | 9 | 4 | 0 | 62*
CCC(=O)N1CCN(c2nc(-c3ccc(Cl)cc3)cs2)CC1 | -37 | -4 | 34 | -24 | -1 | 19
Cc1oc(-c2ccccc2F)nc1CS(=O)(=O)CC(=O)NCCCN1CC(C)CC(C)C1 (stereo unspecified) | / | 3 | 17 | 2 | 0 | 0
COc1ccc(-c2cc3nc(C4CCN(C(=O)OC(C)(C)C)CC4)c(C(=O)O)cn3n2)cc1 | / | -3 | -4 | 8 | -1 | 52*
COC(=O)[C@@]1(Cc2ccc(OC)cc2)[C@H]2c3cc(C(=O)N4CCCC4)n(Cc4ccccc4)c3C[C@H]2CN1C(=O)c1ccccc1 | / | / | 15 | / | 0 | /
COC(=O)/C=C1\SC(=Nc2ccc(OC)cc2)NC1=O | 3 | 1 | 11 | -6 | 2 | 26
CN(C(=O)OC(C)(C)C)c1ccc(-c2nc3ccccc3s2)cc1 | -8 | 3 | 43* | -12 | -4 | -1
Clc1ccccc1-c1nn2c(-c3ccccn3)nnc2s1 | / | 0 | 6 | 12 | 0 | 2
COc1ccc(Oc2nccc(-c3ccccc3)c2C#N)cc1 | -33 | 0 | 7 | -5 | -2 | 71*
COCCNC(=O)C(c1ccc(C)o1)N(Cc1ccc(F)cc1)C(=O)Cn1nnc2ccccc21 (stereo unspecified) | 14 | -2 | 7 | -8 | 3 | -7
Cc1ccc2c(c1)CCCN2C(=O)CCc1nc2ccccc2c(=O)[nH]1 | 40 | 1 | 4 | 76* | 0 | 32
CN(C(=O)c1ccc(F)cc1)c1ccc(OCC(=O)Nc2ccccc2C(=O)O)cc1 | 1 | -3 | -5 | -4 | 7 | 5
CC1=C(C(=O)Nc2ccccc2)C2(CCCCC2)C(C#N)=C(SCC(N)=O)N1 | 4 | 3 | 4 | 2 | -1 | -9
CCc1c(C2CC2)ncn1Cc1cccc(-c2ccccc2)c1 | / | / | -16 | / | / | /
CC1=Nc2ccccc2/C1=C\c1nc(-c2ccc(C(F)(F)F)cc2)oc1O | / | 121* | 60 | -3 | -1 | -205
CN1CCC(N(C)CC(=O)Nc2ccccc2N2CCOCC2)CC1 | 5 | 0 | 40* | 7 | 2 | 7
COC(=O)c1ccc(Cl)c(NC(=O)NC23CC4CC(CC(C4)C2)C3)c1 | 70* | -1 | -5 | -23 | -1 | -12
COc1ccc(C(=O)COC(=O)CCNS(=O)(=O)c2ccc(NC(C)=O)cc2)c(OC)c1 | 7 | 1 | -17 | -4 | 0 | 51*
O=C(Nc1cc(S(=O)(=O)N2CCOCC2)ccc1N1CCCC1)c1ccccc1C(F)(F)F | / | 0 | / | / | / | -3
O=C1Nc2cc(Br)ccc2C1(O)c1ccccc1O (stereo unspecified) | / | 6 | -9 | -2 | -1 | 9
SMILES | TAG inh | CRFR2-BP ag | SKN-1 inh | H9c2 protect | hiPSC survival | CRFBP-R2 block
CC1(C)CC(=O)C2=C(C1)OC(N)=C(C#N)C2c1cc2c(cc1[N+](=O)[O-])OCO2 (stereo unspecified) | / | 96* | -10 | -19 | -1 | -40
O=c1cc[nH]c2c1ccc1c(=O)cc[nH]c12 | / | 0 | 2 | 0 | 0 | 6
NS(=O)(=O)c1ccc(N=Cc2c(O)n(-c3nccs3)c(=O)c3ccccc23)cc1 | 9 | -2 | -12 | 52* | 0 | 4
O=c1c2ccccc2oc2ccccc12 | / | / | 23 | -2 | 0 | /
CC1=NOC(=O)/C1=C\c1ccc(-c2ccc(Cl)c(C(=O)O)c2)o1 | -11 | 17 | 14 | 3 | 3 | -15
Cc1ccc2c(COC(=O)C3=COCCO3)cc(=O)oc2c1 | -9 | -1 | 11 | -29 | 23* | 22
COc1ccc(-c2nnc(SCc3ccc(C(=O)O)cc3)n2C)cc1OC | / | 1 | -6 | 1 | 0 | 11
COc1cc(CC(=O)N/N=C/c2ccc([N+](=O)[O-])cc2)c([N+](=O)[O-])cc1OC | -12 | 0 | -5 | 4 | 1 | 0
CCN(CC)C(=O)C1=C(C)N(CCC2=CCCCC2)C(=O)C(CC(=O)NC(c2ccccc2)c2ccccc2)C1 (stereo unspecified) | 7 | 1 | 5 | 3 | -2 | 23
O=C1CC(c2ccc(Cl)cc2)SC(N(c2ccccc2)c2ccccc2)=N1 (stereo unspecified) | -7 | 0 | 1 | -3 | -2 | 114*
CCCCc1ccc(N/C(N)=N/c2nc(C)cc(C)n2)cc1 | -2 | 102* | 8 | -14 | -1 | -81
O=C(COC(=O)c1cc[n+]([O-])cc1)NC(=O)c1ccc(OC(F)F)cc1 | -2 | 1 | 16 | -4 | 0 | 0
CC1(C(=O)NCc2cccnc2)CCN1C(=O)Cc1cccs1 (stereo unspecified) | 3 | / | 8 | 7 | 2 | /
C[C@H](CO)NC(=O)c1nc[nH]c1C(=O)N[C@@H](C)c1ccccc1 | 0 | -1 | -8 | 13 | 2 | 38
COc1ccc(/C=C2/SC(=S)N(c3ccc(S(=O)(=O)Nc4nccs4)cc3)C2=O)cc1 | -8 | 3 | 8 | -10 | -1 | 1
CCOC(=O)c1[nH]c(C)c(/C(O)=C2\C(=O)C(=O)N(CCCN3CCOCC3)C2c2cccnc2)c1C (stereo unspecified) | / | -3 | 5 | 4 | -2 | 16
CCOC(=O)c1cn2nc(Oc3cccc(F)c3)ccc2n1 | 13 | 1 | -2 | 4 | 0 | 62*
Cc1nc2cc(NC(=O)c3ccc(S(=O)(=O)N(C)c4ccccc4)cc3)ccc2o1 | / | -1 | 3 | -11 | 0 | -7
COc1ccc(NC(=O)c2cc(-c3ccccn3)nc3ccccc23)cc1S(=O)(=O)N(C)C | 23 | 2 | -2 | 89* | -1 | 6
C=CCn1c(COc2ccc(Cl)cc2)nnc1SCC(=O)N/N=C/c1cccc(O)c1 | -11 | 2 | 5 | -15 | -2 | 6
C[C@@]12C(=O)OC(=O)[C@]1(C)C1CCC2O1 | 102 | 1 | -7 | 67* | -5 | 11
COc1cccc(C(=O)Nc2cc(=O)n(C)c(=O)n2C)c1 | -8 | -1 | 0 | 6 | 0 | 8
O=C1CCC(OCc2ccccc2)CCN1[C@H](CSc1ccccc1)Cc1ccccc1 (stereo partly specified) | / | / | 5 | / | 0 | /
CCOC(=O)c1cc(NC(=O)Nc2cc(C)ccn2)c(C)nc1C | 20 | -2 | -14 | 31 | 0 | 113*
